# Data from PubChem BioAssay AID2810 (NMMLSC, 2010).
# Screen size: about 1,200 compounds; about 65 (5%) were called active.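 How the source made its calls: active means at either tested dose, response and 90th-percentile vesicle-stain brightness of CD8 cells under set limits and under 9% cells vesicle-bound; inactive means the rest.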 Only a selection was taken, and actives are over-represented in it overall.
# Test: modulators of CD8 T cell-vesicle binding, confirmation, cherry-picked primary hits, two concentrations (AID 2810);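 on percent response (vesicle binding): ratio of mean FL2 vesicle stain of CD8+ cells to that row's control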
# Details: 2C CD8+ T cell-vesicle binding, flow cytometry; for double positive events: CD8+/vesicle+ events
# [1] = at 15.4 µM, stronger effect = lower value
SMILES,double positive events (at 7.7 µM) [%],double positive events [1] [%],percent response (vesicle binding) [1],"percent response (vesicle binding) (response, at 7.7 µM) [%]"
CCn1c(=O)cc(SCC(=O)N2CCN(c3ccccc3F)CC2)c2ccccc21,17,19.6,78.7% (inactive),247
O=C(CCc1ccccc1)N1CCN(CCO)CC1,35.8,14.4,151% (inactive),239
CN(C(=O)COC(=O)c1cccc(NS(=O)(=O)c2ccc(F)c(F)c2)c1)C1CCS(=O)(=O)C1 (stereo not drawn),21.6,29.3,264% (inactive),393
COc1ccccc1NS(=O)(=O)c1cc(NC(=O)CNC(=O)c2cc(C)cc(C)c2)ccc1C,21,0.9,39.6% (active),218
COc1ccc2nc(SCC(=O)Nc3ccc4c(c3)OCCO4)[nH]c2c1,10.5,19.8,168% (inactive),164
CC1CCN(S(=O)(=O)c2csc(C(=O)Nc3ccccc3)c2)CC1,33.2,23.8,579% (inactive),415
CN(C)S(=O)(=O)c1ccc(NC(=O)c2ccc([N+](=O)[O-])cc2)cc1,25.4,22.8,217% (inactive),312
CCOC(=O)C(c1ccccc1)N1CCN(c2ccc(OC)cc2)CC1 (stereo not drawn),13.2,29.9,388% (inactive),255
CC(=O)NN1C(=O)c2ccccc2NC1c1ccco1 (stereo not drawn),23,11.1,280% (inactive),361
O=C1CC(c2nc3ccccc3[nH]2)CN1Cc1ccccc1 (stereo not drawn),17.2,4.3,50.8% (active),341
O=C(/C(=N\Nc1ccc(Br)cc1)Sc1nnnn1-c1ccccc1)c1ccccc1,9.1,14.4,176% (inactive),308
CCOc1ccccc1NC(=O)c1ccc(CN2CCc3ccccc3C2)cc1,11.5,30,739% (inactive),110
O=C1CCCc2sccc2N1,17.6,1.1,33.4% (active),308
COCC(C)NC(=O)CSc1nc2cc(S(=O)(=O)N3CCCCC3)ccc2o1 (stereo not drawn),13.5,13.6,131% (inactive),364
CCOC(=O)C1CCCN(S(=O)(=O)c2ccc(F)c(C(=O)Nc3ccc(F)c(F)c3)c2)C1 (stereo not drawn),13.5,23.8,153% (inactive),105
Cc1ccc(S(=O)(=O)N2CCN(CCOc3c(Cl)cccc3Cl)CC2)cc1C,28.4,18.9,334% (inactive),140
COc1ccccc1NS(=O)(=O)c1ccc(C)c(NC(=O)c2ccc(S(=O)(=O)N3CCCCCC3)cc2)c1,11.9,35.5,332% (inactive),182
O=C(NCC1CCCCC1)c1ccc(Cl)c(S(=O)(=O)N2CCOCC2)c1,9.2,22.8,342% (inactive),135
CCc1ccccc1NC(=O)NCc1ccc2c(c1)OCO2,17.2,20,361% (inactive),479
O=C(c1ccc(N2C(=O)C3CC=C(Cl)CC3C2=O)cc1)N1CCCCC1 (stereo not drawn),19.3,5.2,56.9% (active),195
CSc1ccccc1NC(=O)CN(C)C(=O)c1ccc2c(c1)OCCO2,45.7,7.6,133% (inactive),295
CCOc1ccc(CCNC(=O)CCS(=O)(=O)c2ccc(C)cc2)cc1OCC,12.8,11.7,215% (inactive),177

SMILES,double positive events (at 7.7 µM) [%],double positive events [1] [%],percent response (vesicle binding) [1],"percent response (vesicle binding) (response, at 7.7 µM) [%]"
NC(=S)N/N=C/c1ccccc1OCCSc1ccc(Cl)cc1,7,28,262% (inactive),76.6
Cn1nc(-c2ccccc2)c(CSc2ccccc2Cl)c1Cl,14.2,30.1,241% (inactive),251
COc1ccc(OC)c(NC(=O)c2ccccc2SC)c1,56.3,35.3,242% (inactive),–
COc1ccc(NC(=O)Cc2ccc(C)c(C)c2)cc1S(=O)(=O)N1CCCCC1,37.7,10.7,257% (inactive),649
CCN(Cc1ccccc1)C(=O)c1ccc(C)c(S(=O)(=O)N2CCCCC2)c1,11.9,30.2,197% (inactive),111
CCOC(=O)N1CCN(Cc2nc(-c3ccc(C)cc3)no2)CC1,14.7,4.6,63% (inactive),286
CCCCN(C(=O)CCCc1nc2ccccc2s1)c1c(N)n(CC(C)C)c(=O)[nH]c1=O,14.2,7.8,50.8% (inactive),386
COc1ccc([N+](=O)[O-])cc1NC(=O)c1ccc(N(Cc2ccccc2C)S(C)(=O)=O)cc1,8.4,2.9,47.7% (active),131
CC(C)[C@H]1C(=O)Nc2ccccc2N1C(=O)N[C@@H](Cc1ccccc1)C(=O)N[C@@H](Cc1ccccc1)C(=O)O,36.3,8.9,55.5% (active),394
COc1ccc(NC(=O)C2CCC(C(C)(C)C)CC2)cc1S(=O)(=O)N1CCCCC1 (stereo not drawn),17.3,13.7,203% (inactive),135
CCOc1ccc(-c2nc(N)ncc2-c2ccccc2)c(O)c1,4.3,34.2,276% (active),51.6
COc1ccccc1CNC(=O)C1CCC1,33.3,24.2,232% (inactive),953
Cc1ccc(S(=O)(=O)c2c(N)n(NC(=O)c3ccccc3C)c3nc4ccccc4nc23)cc1,22.8,1.1,26.2% (active),248
NC(=O)C1CCN(c2nc(-c3cc4ccccc4o3)cs2)CC1,28.4,8,128% (inactive),459
Cc1ccc(CN2CC(=O)N3[C@H]4c5cc(C)ccc5OC[C@@H]4[C@H](c4ccccc4)[C@]3(C)C2=O)cc1,8.3,11.2,109% (inactive),231
CCc1ccc(OCc2cnc(Cl)s2)cc1,11.6,16.5,277% (inactive),421
CCCCn1c(N)c(N(CCOC)C(=O)c2c(CC)noc2C)c(=O)[nH]c1=O,8.2,14.5,132% (inactive),298
CCc1ccc(NC(=S)N(CCCN2CCOCC2)Cc2ccccn2)cc1,22.2,40,339% (inactive),168
CCC(C(=O)Nc1ccccc1)c1ccccc1 (stereo not drawn),6.9,21.7,199% (active),59.2
Cc1noc(C)c1COc1ccc(C(=O)NCc2cccs2)cc1,6.2,22.1,165% (inactive),120
OC[C@H]1O[C@@H](Oc2ccc3cc(Br)ccc3c2)[C@H](O)[C@@H](O)[C@H]1O,14.4,27.5,389% (inactive),493
CCOC(=O)N1CCN(C(=O)c2ccc(N3CCCC3=O)cc2)CC1,9.7,22.5,213% (inactive),150

SMILES,double positive events (at 7.7 µM) [%],double positive events [1] [%],percent response (vesicle binding) [1],"percent response (vesicle binding) (response, at 7.7 µM) [%]"
COCCN1C(=O)C(=O)/C(=C(/O)c2cccc(OC)c2)C1c1ccc(C)o1 (stereo not drawn),12.5,16.5,205% (inactive),173
Cc1ccc(C(=O)NCCCN2CCOCC2)c(C)c1,30.7,0.7,30.4% (active),440
Cc1cccc(C)c1OCc1nnc(NC(=O)CSc2ccc(Cl)cc2)s1,31.8,24.4,211% (inactive),221
CCOc1ccc(-c2cn(-c3ccc(OC)cc3)c(SC)n2)cc1,11.4,13.4,155% (inactive),303
Cc1cc(C)cc(NC(=O)CC23CC4CC(C2)CC(n2nnc(C)n2)(C4)C3)c1,6.1,35.3,236% (inactive),200
CCOC(=O)C1CCN(C(=O)c2cccc(S(=O)(=O)NCc3ccccc3)c2)CC1,16.4,18.8,420% (inactive),128
O=C(c1ccco1)N1CCN(c2ncccn2)CC1,27.2,11.7,199% (inactive),331
CCOC(=O)C1CCCN(c2cc(=O)n(-c3ccccc3Cl)c(=O)[nH]2)C1 (stereo not drawn),10.2,2.3,18.2% (active),131
COc1cc(F)c(C2=CC(=O)C[C@H](c3ccc(F)cc3)C2)cc1F,24.2,13.4,170% (inactive),320
CCOc1ccc(-c2csc(NNC3=NCCCCC3)n2)cc1,15.2,1.4,52.5% (active),178
Nc1ccccc1C(=O)N/N=C1\C2CN3CCN(C2)CC1(c1ccccc1)C3,20,18.6,176% (inactive),839
O=C(c1ccc(Cl)cc1)N1CCC(C(=O)N2CCN(c3ncccn3)CC2)CC1,27.3,6.4,173% (inactive),114
O=C(CSCCO)N1CCc2ccccc21,9.8,26,310% (inactive),415
COc1ccc(NCc2nc3ccccc3n2CCOc2ccccc2)cc1,35.8,10.6,221% (inactive),261
O=C(Nc1ccccc1C(=O)OCC(=O)c1c[nH]c2ccccc12)c1ccco1,19.2,23.2,289% (inactive),174
COCCCN1CCc2[nH]c(=S)[nH]c(=O)c2C1,27.3,2,16.7% (active),272
O=C(Nc1nc(-c2ccccc2)cs1)c1ccc(N2CCOCC2)c([N+](=O)[O-])c1,8.4,25.6,552% (inactive),78.4
O=C(COC(=O)C1(c2cccc(F)c2)CCCC1)NCc1ccc2c(c1)OCO2,15.2,3.1,106% (inactive),82.7
O=C(NN1C(=O)C2C3C=CC([C@H]4CC34)[C@@H]2C1=O)c1ccc(Br)cc1 (stereo partly drawn),33.5,31.2,590% (inactive),1000
CCOc1ccccc1NC(=O)C(OC(=O)c1ccccc1O)c1ccccc1 (stereo not drawn),6.9,21.5,190% (inactive),189
Cc1cc2ncn(C(=O)N3CCCCCC3)c2cc1C,6.8,21.3,112% (inactive),241
Cn1c(SCC(=O)Nc2ccc3cn[nH]c3c2)nnc1-c1cccs1,12.5,17.2,146% (inactive),160
